For six molecules, inhibition results are on record in ChEMBL document CHEMBL1961873, “Compounds: GSK PKIS; Assays: Nanosyn kinase panel” (2012).

Molecules are shown by their SMILES.

A word on the inhibition: it is the drop in the measured response relative to a control, in per cent.

Assay [1] has as its target Tyrosine-protein kinase CSK (Homo sapiens) (UniProt P41240). The conditions noted are these: at 1 µM.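 Further: each value is an averaged inhibition reading.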
The target in assay [2] is T1, Discoidin domain-containing receptor 2 (Homo sapiens) (UniProt Q16832).
T1 sequence (whole entry): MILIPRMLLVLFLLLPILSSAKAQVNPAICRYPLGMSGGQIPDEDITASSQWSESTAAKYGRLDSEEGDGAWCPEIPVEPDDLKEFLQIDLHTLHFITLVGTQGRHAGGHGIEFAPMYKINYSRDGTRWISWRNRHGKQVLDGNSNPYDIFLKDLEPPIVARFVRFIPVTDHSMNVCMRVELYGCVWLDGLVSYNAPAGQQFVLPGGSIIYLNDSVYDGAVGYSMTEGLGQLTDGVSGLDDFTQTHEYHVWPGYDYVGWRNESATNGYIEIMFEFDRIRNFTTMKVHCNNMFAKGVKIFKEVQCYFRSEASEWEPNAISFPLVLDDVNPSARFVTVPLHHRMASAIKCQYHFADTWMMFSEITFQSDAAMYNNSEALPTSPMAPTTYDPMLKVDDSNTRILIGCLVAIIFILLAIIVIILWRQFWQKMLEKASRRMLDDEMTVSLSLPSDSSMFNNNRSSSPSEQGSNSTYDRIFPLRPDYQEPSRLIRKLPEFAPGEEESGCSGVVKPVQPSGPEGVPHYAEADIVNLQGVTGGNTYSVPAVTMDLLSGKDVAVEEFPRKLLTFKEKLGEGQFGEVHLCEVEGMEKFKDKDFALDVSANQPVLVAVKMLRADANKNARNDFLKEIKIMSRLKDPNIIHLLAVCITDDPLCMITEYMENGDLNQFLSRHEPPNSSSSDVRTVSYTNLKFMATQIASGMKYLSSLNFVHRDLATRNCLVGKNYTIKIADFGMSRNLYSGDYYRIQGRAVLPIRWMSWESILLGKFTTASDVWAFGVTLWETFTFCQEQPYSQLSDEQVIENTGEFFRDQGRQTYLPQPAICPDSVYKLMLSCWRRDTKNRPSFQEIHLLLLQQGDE
The conditions noted are these: at 0.1 µM.

Assay [3] addresses T1, Discoidin domain-containing receptor 2 (Homo sapiens). Conditions: at 1 µM.
In assay [4] the target is Epidermal growth factor receptor (Homo sapiens) (UniProt P00533). The conditions noted are these: at 0.1 µM.
Sequence of Epidermal growth factor receptor (Homo sapiens) (P00533 whole entry): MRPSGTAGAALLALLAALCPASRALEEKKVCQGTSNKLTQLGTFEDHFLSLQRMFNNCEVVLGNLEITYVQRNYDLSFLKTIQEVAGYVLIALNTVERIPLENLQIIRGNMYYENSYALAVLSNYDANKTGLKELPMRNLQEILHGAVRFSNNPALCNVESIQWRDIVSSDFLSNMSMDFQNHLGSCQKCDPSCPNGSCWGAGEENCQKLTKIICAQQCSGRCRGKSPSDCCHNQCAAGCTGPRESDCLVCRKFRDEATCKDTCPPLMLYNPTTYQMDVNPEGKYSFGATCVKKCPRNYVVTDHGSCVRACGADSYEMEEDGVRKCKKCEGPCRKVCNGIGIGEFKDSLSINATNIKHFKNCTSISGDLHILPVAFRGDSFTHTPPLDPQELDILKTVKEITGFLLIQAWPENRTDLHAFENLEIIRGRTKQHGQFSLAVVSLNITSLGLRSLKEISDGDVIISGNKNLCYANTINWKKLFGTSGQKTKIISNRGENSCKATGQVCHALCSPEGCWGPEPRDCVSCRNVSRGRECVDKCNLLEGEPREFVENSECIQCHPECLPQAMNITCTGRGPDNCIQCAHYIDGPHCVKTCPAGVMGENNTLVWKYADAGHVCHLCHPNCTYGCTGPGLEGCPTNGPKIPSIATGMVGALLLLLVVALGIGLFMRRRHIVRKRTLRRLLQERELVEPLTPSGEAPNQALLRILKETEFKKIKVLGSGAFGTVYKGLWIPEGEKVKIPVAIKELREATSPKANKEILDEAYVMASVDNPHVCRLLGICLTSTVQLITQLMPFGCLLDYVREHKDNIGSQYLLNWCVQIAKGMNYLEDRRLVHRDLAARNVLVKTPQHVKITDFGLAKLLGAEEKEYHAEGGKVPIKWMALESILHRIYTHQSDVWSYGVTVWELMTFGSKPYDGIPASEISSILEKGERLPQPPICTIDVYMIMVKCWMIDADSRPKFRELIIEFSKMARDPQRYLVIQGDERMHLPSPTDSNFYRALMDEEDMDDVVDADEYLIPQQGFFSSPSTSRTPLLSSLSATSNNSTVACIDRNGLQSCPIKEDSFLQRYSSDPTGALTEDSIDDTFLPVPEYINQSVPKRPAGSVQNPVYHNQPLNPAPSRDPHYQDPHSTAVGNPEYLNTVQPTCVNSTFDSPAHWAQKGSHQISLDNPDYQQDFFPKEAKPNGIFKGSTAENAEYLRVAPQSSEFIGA
For assay [5] the target is unchanged. Conditions: at 1 µM.
Assay [6] has as its system Epidermal growth factor receptor (Homo sapiens), P00533 [L858R]. Conditions: at 0.1 µM.
The test system is the same in assay [7]. Conditions: at 1 µM.
The test system of assay [8] is Epidermal growth factor receptor (Homo sapiens), P00533 [L861Q]. Conditions: at 0.1 µM.
Sequence of Epidermal growth factor receptor (Homo sapiens), P00533 [L861Q] (P00533 whole entry L861Q): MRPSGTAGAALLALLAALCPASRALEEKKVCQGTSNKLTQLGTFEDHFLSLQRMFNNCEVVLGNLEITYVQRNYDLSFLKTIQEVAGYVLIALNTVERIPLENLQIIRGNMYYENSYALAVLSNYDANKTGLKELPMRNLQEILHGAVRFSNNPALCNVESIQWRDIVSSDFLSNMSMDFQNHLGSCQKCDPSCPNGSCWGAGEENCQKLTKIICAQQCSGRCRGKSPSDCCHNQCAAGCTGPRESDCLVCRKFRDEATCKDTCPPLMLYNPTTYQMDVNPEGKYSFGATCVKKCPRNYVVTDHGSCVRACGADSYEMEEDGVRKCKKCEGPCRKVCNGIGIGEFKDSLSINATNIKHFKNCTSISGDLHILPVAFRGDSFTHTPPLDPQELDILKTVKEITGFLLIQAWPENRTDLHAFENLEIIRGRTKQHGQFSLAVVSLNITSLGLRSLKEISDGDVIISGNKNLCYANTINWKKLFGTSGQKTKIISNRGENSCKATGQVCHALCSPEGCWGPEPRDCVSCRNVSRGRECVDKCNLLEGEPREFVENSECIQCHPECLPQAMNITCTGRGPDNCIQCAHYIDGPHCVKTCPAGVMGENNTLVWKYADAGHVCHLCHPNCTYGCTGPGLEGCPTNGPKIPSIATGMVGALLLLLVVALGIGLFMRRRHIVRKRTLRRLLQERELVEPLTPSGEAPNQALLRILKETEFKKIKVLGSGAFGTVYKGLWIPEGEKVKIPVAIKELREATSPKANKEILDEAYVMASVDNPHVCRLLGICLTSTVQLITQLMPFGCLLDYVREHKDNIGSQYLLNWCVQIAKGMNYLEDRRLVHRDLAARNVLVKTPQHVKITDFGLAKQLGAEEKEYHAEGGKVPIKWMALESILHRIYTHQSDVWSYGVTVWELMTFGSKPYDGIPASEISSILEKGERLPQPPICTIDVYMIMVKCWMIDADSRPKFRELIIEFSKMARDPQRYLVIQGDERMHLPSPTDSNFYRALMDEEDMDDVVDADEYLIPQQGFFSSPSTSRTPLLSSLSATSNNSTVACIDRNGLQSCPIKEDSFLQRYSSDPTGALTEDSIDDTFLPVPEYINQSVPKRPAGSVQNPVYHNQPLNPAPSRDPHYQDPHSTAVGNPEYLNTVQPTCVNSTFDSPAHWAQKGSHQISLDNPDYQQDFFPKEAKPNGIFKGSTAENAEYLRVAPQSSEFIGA
Assay [9] shares this test system. Conditions: at 1 µM.
The subject of assay [10] is Epidermal growth factor receptor (Homo sapiens), P00533 [T790M]. Conditions: at 0.1 µM.
The test system is the same in assay [11]. The conditions noted are these: at 1 µM.
The test system of assay [12] is Epidermal growth factor receptor (Homo sapiens), P00533 [L858R,T790M]. Conditions: at 0.1 µM.
Sequence of Epidermal growth factor receptor (Homo sapiens), P00533 [L858R,T790M] (P00533 whole entry T790M/L858R, looked up): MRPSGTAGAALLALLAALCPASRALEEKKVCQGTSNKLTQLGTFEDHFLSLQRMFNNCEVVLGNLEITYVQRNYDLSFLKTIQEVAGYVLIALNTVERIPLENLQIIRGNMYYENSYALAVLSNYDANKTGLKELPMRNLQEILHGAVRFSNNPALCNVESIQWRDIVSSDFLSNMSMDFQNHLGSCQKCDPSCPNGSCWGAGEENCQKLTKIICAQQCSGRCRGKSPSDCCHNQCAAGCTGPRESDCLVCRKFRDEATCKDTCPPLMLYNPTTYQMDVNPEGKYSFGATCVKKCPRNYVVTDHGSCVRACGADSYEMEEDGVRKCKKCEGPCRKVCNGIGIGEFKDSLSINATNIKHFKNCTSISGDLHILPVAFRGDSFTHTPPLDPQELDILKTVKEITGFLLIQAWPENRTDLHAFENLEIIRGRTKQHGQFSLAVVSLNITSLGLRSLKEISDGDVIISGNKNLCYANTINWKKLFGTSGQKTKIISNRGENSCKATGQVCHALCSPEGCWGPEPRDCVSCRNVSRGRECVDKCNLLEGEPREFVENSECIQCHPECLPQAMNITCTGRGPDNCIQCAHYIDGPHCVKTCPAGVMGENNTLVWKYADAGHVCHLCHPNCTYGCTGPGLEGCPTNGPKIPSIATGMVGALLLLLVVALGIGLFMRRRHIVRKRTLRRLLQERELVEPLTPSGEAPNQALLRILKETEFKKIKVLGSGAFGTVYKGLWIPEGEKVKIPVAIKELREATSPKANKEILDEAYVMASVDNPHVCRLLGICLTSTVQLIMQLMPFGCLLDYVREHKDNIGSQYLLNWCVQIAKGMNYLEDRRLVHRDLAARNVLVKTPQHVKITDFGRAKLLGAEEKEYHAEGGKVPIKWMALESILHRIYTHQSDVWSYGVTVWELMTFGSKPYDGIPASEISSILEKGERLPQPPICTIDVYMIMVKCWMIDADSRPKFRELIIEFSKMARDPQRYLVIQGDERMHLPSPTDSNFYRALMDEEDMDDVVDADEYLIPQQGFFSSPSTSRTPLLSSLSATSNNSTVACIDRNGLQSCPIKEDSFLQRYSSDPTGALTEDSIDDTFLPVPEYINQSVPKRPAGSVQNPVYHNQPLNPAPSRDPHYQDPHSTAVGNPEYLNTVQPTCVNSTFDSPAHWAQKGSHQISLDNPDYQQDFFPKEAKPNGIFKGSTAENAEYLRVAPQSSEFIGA
The test system is the same in assay [13]. The conditions noted are these: at 1 µM.
Assay [14] has as its target Ephrin type-A receptor 2 (Homo sapiens) (UniProt P29317). Conditions: at 0.1 µM.
For assay [15] the target is unchanged. Conditions: at 1 µM.
For assay [16], the target named is T2, Ephrin type-A receptor 3 (Homo sapiens) (UniProt P29320).
T2 sequence (whole entry): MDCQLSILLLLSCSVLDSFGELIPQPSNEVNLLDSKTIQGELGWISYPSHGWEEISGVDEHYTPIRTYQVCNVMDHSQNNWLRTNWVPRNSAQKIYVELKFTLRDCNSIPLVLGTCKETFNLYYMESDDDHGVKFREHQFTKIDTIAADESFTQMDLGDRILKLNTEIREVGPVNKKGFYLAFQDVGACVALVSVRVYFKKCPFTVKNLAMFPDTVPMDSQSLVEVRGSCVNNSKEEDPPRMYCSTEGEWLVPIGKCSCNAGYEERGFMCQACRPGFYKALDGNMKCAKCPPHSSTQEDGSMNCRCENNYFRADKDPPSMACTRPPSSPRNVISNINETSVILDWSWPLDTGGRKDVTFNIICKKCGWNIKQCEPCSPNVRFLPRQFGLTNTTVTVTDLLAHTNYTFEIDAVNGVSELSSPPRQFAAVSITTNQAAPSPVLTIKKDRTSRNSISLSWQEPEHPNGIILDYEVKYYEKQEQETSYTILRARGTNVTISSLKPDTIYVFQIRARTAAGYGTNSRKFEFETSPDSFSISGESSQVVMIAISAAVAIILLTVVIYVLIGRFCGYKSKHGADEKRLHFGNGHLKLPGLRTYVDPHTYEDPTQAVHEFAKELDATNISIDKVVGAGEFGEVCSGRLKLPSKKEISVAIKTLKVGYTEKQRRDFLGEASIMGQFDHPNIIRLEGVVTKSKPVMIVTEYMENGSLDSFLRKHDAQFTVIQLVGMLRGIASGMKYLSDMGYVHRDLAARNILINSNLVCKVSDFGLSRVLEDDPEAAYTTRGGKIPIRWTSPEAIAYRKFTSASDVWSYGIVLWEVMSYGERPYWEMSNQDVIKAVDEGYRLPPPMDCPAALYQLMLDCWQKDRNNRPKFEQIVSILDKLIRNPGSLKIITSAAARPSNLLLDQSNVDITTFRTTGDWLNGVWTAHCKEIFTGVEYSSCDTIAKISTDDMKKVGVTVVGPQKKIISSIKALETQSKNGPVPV
The conditions noted are these: at 0.1 µM.

For assay [17], the target named is T2, Ephrin type-A receptor 3 (Homo sapiens). The conditions noted are these: at 1 µM.
In assay [18] the target is Ephrin type-A receptor 4 (Homo sapiens) (UniProt P54764). The conditions noted are these: at 0.1 µM.
Sequence of Ephrin type-A receptor 4 (Homo sapiens) (P54764 whole entry): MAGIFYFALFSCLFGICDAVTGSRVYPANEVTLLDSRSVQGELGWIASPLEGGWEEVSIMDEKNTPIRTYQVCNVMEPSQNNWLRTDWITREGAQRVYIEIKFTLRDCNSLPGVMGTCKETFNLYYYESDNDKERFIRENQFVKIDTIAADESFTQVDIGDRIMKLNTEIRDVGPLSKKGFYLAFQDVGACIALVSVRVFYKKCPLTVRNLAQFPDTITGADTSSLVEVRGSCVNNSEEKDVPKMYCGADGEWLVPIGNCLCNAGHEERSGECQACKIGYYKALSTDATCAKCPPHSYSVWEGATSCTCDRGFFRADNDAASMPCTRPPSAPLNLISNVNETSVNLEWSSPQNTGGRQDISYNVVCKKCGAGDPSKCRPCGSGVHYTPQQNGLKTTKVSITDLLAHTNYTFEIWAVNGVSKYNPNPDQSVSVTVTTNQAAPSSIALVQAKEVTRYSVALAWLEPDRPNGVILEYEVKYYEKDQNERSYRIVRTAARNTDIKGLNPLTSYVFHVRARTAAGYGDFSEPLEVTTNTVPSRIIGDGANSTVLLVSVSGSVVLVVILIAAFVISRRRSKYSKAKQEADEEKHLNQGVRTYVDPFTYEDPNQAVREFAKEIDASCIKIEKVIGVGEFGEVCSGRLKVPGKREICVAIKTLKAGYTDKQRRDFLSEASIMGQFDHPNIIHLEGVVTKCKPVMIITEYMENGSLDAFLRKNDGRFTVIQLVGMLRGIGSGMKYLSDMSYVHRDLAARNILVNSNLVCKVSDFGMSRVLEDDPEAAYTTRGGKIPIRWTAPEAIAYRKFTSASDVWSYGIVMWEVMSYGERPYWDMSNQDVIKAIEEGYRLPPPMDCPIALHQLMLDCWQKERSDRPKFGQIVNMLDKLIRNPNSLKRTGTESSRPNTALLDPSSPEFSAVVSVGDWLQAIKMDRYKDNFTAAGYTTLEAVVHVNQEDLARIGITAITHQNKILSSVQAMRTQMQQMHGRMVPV
Assay [19] shares this target. The conditions noted are these: at 1 µM.
Assay [20] has as its target T3, Ephrin type-B receptor 2 (Homo sapiens) (UniProt P29323).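 Further: reported as mean inhibition of EPHB2, from the GSK PKIS dataset.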
T3 sequence (whole entry): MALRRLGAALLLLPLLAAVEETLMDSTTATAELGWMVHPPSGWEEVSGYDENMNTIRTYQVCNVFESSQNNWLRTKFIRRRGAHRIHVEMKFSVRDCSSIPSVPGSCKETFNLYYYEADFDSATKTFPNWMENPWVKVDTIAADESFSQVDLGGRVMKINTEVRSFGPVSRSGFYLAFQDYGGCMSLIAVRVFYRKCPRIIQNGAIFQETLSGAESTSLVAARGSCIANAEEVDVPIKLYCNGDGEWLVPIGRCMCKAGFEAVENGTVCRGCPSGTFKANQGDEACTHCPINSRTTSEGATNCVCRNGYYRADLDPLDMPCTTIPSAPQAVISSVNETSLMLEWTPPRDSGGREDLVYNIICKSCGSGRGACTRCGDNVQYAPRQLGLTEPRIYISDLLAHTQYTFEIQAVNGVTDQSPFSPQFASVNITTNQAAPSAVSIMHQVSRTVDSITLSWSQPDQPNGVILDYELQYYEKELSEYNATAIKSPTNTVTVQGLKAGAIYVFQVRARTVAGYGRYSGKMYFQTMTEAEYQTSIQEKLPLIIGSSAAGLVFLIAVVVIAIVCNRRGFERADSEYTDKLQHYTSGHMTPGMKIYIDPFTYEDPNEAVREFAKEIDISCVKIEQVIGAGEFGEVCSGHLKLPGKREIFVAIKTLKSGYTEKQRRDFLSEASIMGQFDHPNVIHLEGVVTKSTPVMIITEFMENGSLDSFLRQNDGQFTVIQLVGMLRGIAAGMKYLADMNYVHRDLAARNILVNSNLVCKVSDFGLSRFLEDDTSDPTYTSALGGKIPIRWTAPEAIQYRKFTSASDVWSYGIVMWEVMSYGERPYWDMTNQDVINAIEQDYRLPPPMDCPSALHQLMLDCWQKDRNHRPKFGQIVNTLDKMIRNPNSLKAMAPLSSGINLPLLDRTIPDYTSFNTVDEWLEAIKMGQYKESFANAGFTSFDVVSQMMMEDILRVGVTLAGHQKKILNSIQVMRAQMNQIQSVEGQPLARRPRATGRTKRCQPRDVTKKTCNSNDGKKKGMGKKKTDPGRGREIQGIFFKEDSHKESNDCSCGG
Conditions: at 0.1 µM.

Sequence of Tyrosine-protein kinase CSK (Homo sapiens) (P41240 2-450 limits assumed): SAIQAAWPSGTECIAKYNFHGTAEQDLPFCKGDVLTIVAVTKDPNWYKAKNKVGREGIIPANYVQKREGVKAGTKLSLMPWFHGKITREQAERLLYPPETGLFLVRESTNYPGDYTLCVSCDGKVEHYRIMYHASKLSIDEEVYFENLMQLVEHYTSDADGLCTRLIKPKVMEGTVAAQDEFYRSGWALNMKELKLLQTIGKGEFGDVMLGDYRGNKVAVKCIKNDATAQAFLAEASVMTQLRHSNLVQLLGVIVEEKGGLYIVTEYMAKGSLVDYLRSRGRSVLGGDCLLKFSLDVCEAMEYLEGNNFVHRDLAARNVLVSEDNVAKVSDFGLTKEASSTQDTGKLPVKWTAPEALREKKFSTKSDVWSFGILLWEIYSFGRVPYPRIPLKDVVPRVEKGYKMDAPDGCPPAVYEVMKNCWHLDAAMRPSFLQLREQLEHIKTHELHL

For `CCS(=O)(=O)c1ccc(OC)c(Nc2ncc(-c3cccc(C(C)=O)c3)o2)c1`, the inhibition in assay [1] is 10.1%; in assay [2], 3.31%; in assay [3], 17.9%; in assay [4] it was 4.92%; in assay [5], 9.23%; in [6] it was 5.11%. For the same molecule, the inhibition came to 16.6% in assay [7]; 5.35% in assay [8]; 5.8% in [9]; 1.86% in [10]; 4.71% in [11]; 1.19% in [12]. Also, the inhibition in assay [13] amounted to 7.18%; in assay [14], 3.84%; in assay [15], 2.23%; in assay [16], 3.51%; in assay [17], 6.85%; in [18], 9.55%. For the same molecule, the inhibition in assay [19] turned out to be 16.9%; in [20], 9.45%.
For the molecule `CC1(C)CC(n2cnc(-c3ccc(F)cc3)c2-c2ccnc(N)n2)CC(C)(C)N1`, the inhibition is -2.23% in assay [1]; 1.3% in assay [2]; -0.87% in [3]; 0.38% in assay [4]; -0.12% in assay [5]; -1.07% in assay [6]. Besides, the inhibition is 0.2% in [7]; -0.41% in assay [8]; -1% in [9]; -0.77% in assay [10]; -1.34% in assay [11]; 2.59% in assay [12]. The inhibition in assay [13] was 1.85%; in assay [14] it was -2.86%; in assay [15], -2.93%; in assay [16], -0.75%; in assay [17], -0.11%; in assay [18], 0.35%. In addition, the inhibition was -1.89% in [19] and 0.78% in [20].
On to `O=C(O[C@H]1CN[C@H](C#Cc2cc3ncnc(Nc4ccc(OCc5cccc(F)c5)c(Cl)c4)c3s2)C1)N1CCOCC1`, for which the inhibition in assay [1] amounted to 7.44%; in [2], 1%; in [3], 2.47%; in [4], 77.1%; in [5], 77.1%; in assay [6], 40.9%. For the same molecule, the inhibition came out at 87% in assay [7]; 42.8% in assay [8]; 75.2% in assay [9]; 5.1% in [10]; 18% in assay [11]; 4.1% in [12]. Besides, the inhibition was 9.08% in assay [13]; 1.93% in [14]; 1.46% in assay [15]; 5.97% in [16]; 4.01% in [17]; 10.4% in assay [18]. Further, the inhibition in [19] stood at 12.3%; in assay [20] it was 7.71%.
With `CCCNc1cccc(-n2ncc3c(N/N=C/c4ccncc4)ncnc32)c1`, the inhibition in [1] was found to be 12.1%; in [2], 1.93%; in assay [3] it was 7.68%; in [4] it was 3.46%; in assay [5] it was 33.5%; in [6], 14%. For the same molecule, the inhibition is 71.8% in [7]; 2.74% in assay [8]; 31.4% in [9]; -0.43% in assay [10]; 5.14% in assay [11]; 1.81% in [12]. Further, the inhibition in assay [13] came to 2.7%; in assay [14], 3.57%; in assay [15] it was 5.31%; in assay [16] it was 3.09%; in assay [17], 3.12%; in [18], 4.65%. Moreover, the figures for the inhibition in assay [19] and in assay [20] were 17.4% and -1.54%, respectively.
On to `Cc1cc(O)cc(C)c1/C=C/c1cncc(C(=O)OC(C)(C)C)c1`, for which the inhibition stood at 32.9% in [1]; 1.51% in [2]; 2.49% in assay [3]; 1.62% in assay [4]; 5.14% in assay [5]; 3.7% in assay [6]. Moreover, the inhibition in assay [7] was 17%; in [8], 2.25%; in assay [9] it was 4.72%; in [10] it was 0.92%; in assay [11], 2.69%; in [12], 2.41%. The inhibition in assay [13] was 0.87%; in [14], 16.6%; in [15] it was 60.8%; in [16], 11.2%; in [17] it was 22.4%; in assay [18], 31.1%. In addition, the inhibition came out at 80.6% in assay [19] and 23% in assay [20].
With `Cn1c(-c2nonc2N)nc2cnccc21`, the inhibition in assay [1] was -0.66%; in assay [2], 0.53%; in assay [3] it was 2.78%; in [4], 8.18%; in [5] it was 8.08%; in [6], 3.74%. Further, the inhibition in assay [7] was 5.92%; in assay [8] it was 3.1%; in assay [9], 4.3%; in assay [10], 1.55%; in [11], 0.67%; in assay [12], -1.07%. The inhibition was -0.94% in assay [13]; 1.97% in [14]; 1.07% in assay [15]; 6.89% in assay [16]; 4.47% in [17]; 7.88% in assay [18]. The inhibition was found to be 4.19% in assay [19] and 4.59% in assay [20].
